Assay results reported in PubChem BioAssay AID485297 (National Center for Advancing Translational Sciences (NCATS), 2010).
About 9,100 (2.8%) of roughly 320,000 compounds were called active. Roughly 3% stayed inconclusive and do not appear here. The call rests on the fitted dose curve; in most records, active means well fitted activation curve with a large enough effect; inconclusive means small, poorly fitted or top-dose-only effect; inactive means no such curve, though single readings can be large or run the other way. What follows is part of a selection rich in actives, with near analogues and random picks from the rest.

Test: qHTS Assay for Rab9 Promoter Activators; further: nearly all actives have a fitted effect of over 60% in size; on activation, negative = inhibition: % of control where 0% means no effect
Details: Huh7 Rab9 promoter-luciferase reporter, luminescence, 24 h; series mostly up to 9.22 µM; activation, negative = inhibition: at the top concentration
In short: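 Huh7 reporter line, Rab9 promoter upstream of luciferase. Compound exposure 24 h at 37 °C in reduced-serum medium with 10% FBS. Read-out: luminescence.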
Potency means the concentration at half of the fitted maximal effect.

Compound | activation, negative = inhibition | Potency
COc1cccc(COc2ccc(N(C)S(=O)(=O)c3ccccc3)cc2)c1 | -0.555% (inactive) | 
CN(CC(=O)Nc1ccc(Cl)cc1)C(=O)c1ccc(COc2ccccc2)cc1 | -6.62% (inactive) | 
NC(=O)c1ccsc1NC(=O)c1ccco1 | 3.95% (inactive) | 
O=c1c(-c2ccccc2)coc2cc(O)ccc12 |  | 2.82 µM (active)
COc1ccccc1OCC(=O)Nc1c2c(nn1-c1ccc(F)cc1)CS(=O)(=O)C2 | 4.13% (inactive) | 
COCCn1cnnc1SCC(=O)Nc1cccc(S(=O)(=O)N2CCCCC2)c1 | -9.69% (inactive) | 
CCn1nc(C(=O)NNC(=O)C2CSC3(C)CCC(=O)N23)c2ccccc2c1=O (stereo not given) | -0.95% (inactive) | 
C/C(=N\Nc1cccc(C(=O)O)c1)c1ccc2c(c1)Nc1ccccc1S2 |  | 3.16 µM (active)
C=CC1(C)CC(=O)C2(O)C(C)(O1)C(OC(C)=O)C(O)C1C(C)(C)CCC(O)C12C (stereo not given) | 3.8% [at 46.1 µM] (inactive) | 
C/C(=N\Nc1ncc(Cl)cc1Cl)c1cccs1 |  | 1.26 µM (active)
Cc1ccc(C(=O)COc2cccc(NC(=O)c3ccco3)c2)cc1 | -4.08% (inactive) | 
O=C1C2C3C=CC(C3)C2C(=O)N1c1ccc(-c2nc3ccccc3c(=O)o2)cc1 (stereo not given) | 3.04% (inactive) | 
CC(C)(C)C(=O)Nc1ccc(-c2cn3cccnc3n2)cc1 |  | 3.98 µM (active)
O=C1c2ccccc2C(=O)N1CCC#Cc1ccc2cc(C3(O)CCCCC3)oc(=O)c2c1 | -4.71% (inactive) | 
CC(C)Cc1cc(C(=O)NCCc2ccccc2)no1 |  | 3.16 µM (active)
Nc1ccc(-c2sc(N)nc2-c2ccccc2)cc1 | -1.5% (inactive) | 
N/C(=N\OC(=O)c1ccc([N+](=O)[O-])cc1)c1ccccn1 |  | 0.316 µM (active)
CCCCSc1nnc(-c2ccc(C)cc2)o1 |  | 1.58 µM (active)
CCc1nnc(NC(=O)C2CCN(C(=O)c3ccccc3C)CC2)s1 | -6.02% (inactive) | 
CNS(=O)(=O)c1cccc(C(=O)OCCCC(=O)c2ccccc2)c1 | -6.66% (inactive) | 
CCOC(=O)c1sc(=NC(=O)c2ccc(Br)cc2)n(C)c1C | 0.397% (inactive) | 
Cc1ccc(C(=O)Nc2ccc(C)c(S(=O)(=O)N(C)C)c2)s1 |  | 1 µM (active)
O=C(CSc1ccccc1)Nc1cccc(S(=O)(=O)N2CCOCC2)c1 | -4% (inactive) | 
CCN(CC(=O)Nc1ccc(OC)cc1)C(=O)c1ccc(Cl)c(S(=O)(=O)N2CCCC2)c1 | -1.06% (inactive) | 
COc1ccc(C(=O)COC(=O)c2ccc([N+](=O)[O-])s2)cc1OC | -0.797% (inactive) | 
CC(C)C(=O)Nc1cccc(C(=O)Nc2ccc3c(c2)OCO3)c1 |  | 1.12 µM (active)
CCCCn1c(N)c(N(CCC(C)C)C(=O)COC(=O)c2cccnc2OCC)c(=O)[nH]c1=O | -0.914% (inactive) | 

Compound | activation, negative = inhibition | Potency
CCOc1ccc(NC(=O)CN(C)C(=O)c2cccc(S(=O)(=O)N3CCCC3)c2)cc1OCC | -0.932% (inactive) | 
Cc1ccc(-c2cn(S(=O)(=O)c3cccc([N+](=O)[O-])c3)nc2N)cc1 | -1.36% (inactive) | 
Cc1cc(N2CCOCC2)nc(-c2ccc(Br)cc2)n1 | 1.71% (inactive) | 
COC(=O)C1=CN(c2ccc(F)c(F)c2)C=C(C(=O)OC)C1c1ccc([N+](=O)[O-])cc1 | -1.11% (inactive) | 
CCOC(=O)C(C)N(c1ccccc1Cl)S(C)(=O)=O (stereo not given) | -1.61% (inactive) | 
Cc1ccc(NC(=O)c2c(NC(=O)CCC(=O)O)sc3c2CCCCC3)cc1 | -6.43% (inactive) | 
CCn1c2ccc(F)cc2c2nnc(SCCN3CCOCC3)nc21 | 0.369% (inactive) | 
CCN(CC)CCCNC(=O)COc1ccc2oc3c(c2c1)CCCC3 | 1.01% [at 1.84 µM] (inactive) | 
c1ccc2c(c1)CSc1sccc1C2=C1CCNCC1 | -7.46% (inactive) | 
O=C(Nc1nc(-c2cccnc2)cs1)c1ccccc1F |  | 3.55 µM (active)
COCCNc1nc2nonc2nc1N1CCCC1c1nccs1 (stereo not given) | -11.2% (inactive) | 
O=C(/C=C\c1cn(-c2ccccc2)nc1-c1cccs1)N1CCOCC1 | -2.01% (inactive) | 
Nc1c(N(Cc2ccco2)C(=O)c2cccc(F)c2)c(=O)[nH]c(=O)n1Cc1ccccc1 | -7.02% (inactive) | 
CC(C)N(C(=O)CSc1nnc(NC2CC2)s1)c1ccccc1 | -5.19% (inactive) | 
S=C(NCc1cccnc1)Nc1ccc(Cl)cc1Cl | 2% (inactive) | 
CCOc1ccc(C(=O)CCC(=O)NC2=NCCS2)cc1 | 0.981% (inactive) | 
NC(=O)C1CCN(C(=O)c2ccc(F)c(S(=O)(=O)N3CCOCC3)c2)CC1 | 0.968% (inactive) | 
COc1ccc(OC)c(/C=C/C(=O)c2ccc3c(c2)OCO3)c1 | -4.56% (inactive) | 
CC(C(=O)Nc1ccc(S(=O)(=O)N2CCCC2)cc1)N(C)Cc1ccc(F)cc1 (stereo not given) | -1.48% (inactive) | 
CCCN(C(=O)c1nc2nccc(C)n2n1)c1c(N)n(Cc2ccccc2)c(=O)[nH]c1=O | -4.22% (inactive) | 
O=C(c1ccc(Cl)c(S(=O)(=O)N2CCCCCC2)c1)N1CCN(c2ccc(O)cc2)CC1 | 2.27% (inactive) | 
CN(c1ccccc1)S(=O)(=O)c1ccc(Cl)c(C(=O)NCCc2c[nH]c3ccccc23)c1 | -1.2% (inactive) | 
N=c1c2c(-c3ccccc3)c(-c3ccccc3)n(Cc3ccccc3)c2ncn1CCCO | -18.6% (inactive) | 
Cc1ccn(CCC(=O)N2c3ccccc3CC2C)n1 (stereo not given) | -0.165% (inactive) | 
Cc1csc(NC(=O)C2CCN(S(=O)(=O)c3ccccc3)CC2)n1 | -7.34% (inactive) | 
COc1ccc(OCCNC(=O)c2cc(C3CC3)nc3c2cnn3C(C)C)cc1 | -7.29% (inactive) | 
O=C(OC1CCCCC1=O)c1cccc(S(=O)(=O)NCc2ccccc2)c1 (stereo not given) | 8.23% (inactive) | 

Compound | activation, negative = inhibition | Potency
Nc1ncc(-c2cc3ccccc3oc2=O)s1 |  | 1.12 µM (active)
CN(C(=O)COc1ncnc2c1cnn2-c1ccccc1)C1CCCCC1 | -10.6% (inactive) | 
COc1ccc(N(CCC(=O)NCCc2ccccc2)S(=O)(=O)c2ccc(C)cc2C)cc1 | 20.1% (inactive) | 
COC(=O)c1ccc(NC(=O)c2ccco2)cc1 |  | 2.82 µM (active)
C=C(C)CNc1cc(S(=O)(=O)N2CCOCC2)ccc1Oc1ccccc1 | -9.64% (inactive) | 
CC(=O)Nc1ccc(S(=O)(=O)N2CCn3cccc3C2C)cc1 (stereo not given) | 0.255% (inactive) | 
O=C(CSc1ccc(-c2ccco2)nn1)Nc1cccc(F)c1 | -1.84% (inactive) | 
COc1cccc(NC(=O)COC(=O)/C=C/c2ccco2)c1 | -3.31% (inactive) | 
CCOCc1c(C(=O)N2CCN(Cc3ccc(Br)s3)CC2)oc2ccccc12 | -5.16% (inactive) | 
Cc1ccccc1OCCC(=O)OCC(=O)NCCc1ccc(S(N)(=O)=O)cc1 | -5.42% (inactive) | 
COc1ccc(NC(=O)CC2COc3ccccc3O2)c(OC)c1 (stereo not given) | 5.83% (inactive) | 
COc1ccc([C@H]2CC(=O)C=C(c3ccc(CO)cc3)C2)cc1 | 2.44% (inactive) | 
O=C(NCCc1nnc2ccc(SCC(=O)N3CCOCC3)nn12)c1ccccc1 | -2.16% (inactive) | 
Cc1nc2cc(NC(=O)NC3CC3)ccc2n1C | 17.9% (inactive) | 
Cc1cc(SCc2c(F)cccc2Cl)nc(=O)[nH]1 | 8.66% (inactive) | 
COc1ccc(CN2C(=O)C(C)S/C2=N/N=C/c2ccco2)cc1 (stereo not given) |  | 2.82 µM (active)
N#Cc1ccccc1S(=O)(=O)N1CCN(Cc2c(O)ccc3ccccc23)CC1 | -3.22% (inactive) | 
COc1ccc([C@H]2CC(=O)C=C(c3ccc(C)cc3)C2)cc1 | -4.22% (inactive) | 
CC(=O)NCc1ccc(-c2csc(NC(=O)CCCc3nc4ccccc4c(=O)[nH]3)n2)cc1 | -4.83% (inactive) | 
NS(=O)(=O)c1ccc2nc(NC(=O)CS(=O)(=O)c3ccc(F)cc3)sc2c1 | 7.22% (inactive) | 
Brc1ccc(-c2noc(-c3ccccc3)n2)o1 |  | 1.26 µM (active)
c1csc(-c2cn3c(n2)SCC3)c1 | 29.1% (inactive) | 
CCOC(=O)c1c(C)[nH]c(C(=O)OCC(=O)N2CCCC2=O)c1C | 5.19% (inactive) | 
O=C(CSc1nc2ccccc2c(=O)n1-c1ccc(F)cc1)NC1CC1 | -4.04% (inactive) | 
Cc1ccc(O)c(CNc2nc3ccccc3[nH]2)c1 | 6.94% (inactive) | 
COc1ccc2ccn(C)c2c1 | -0.692% (inactive) | 
O=C(c1cc2ccccc2o1)N1CCN(S(=O)(=O)c2ccc(Cl)s2)CC1 | -5.02% (inactive) | 

Compound | activation, negative = inhibition | Potency
CN1CCN(S(=O)(=O)c2ccc(NC(=S)NC(=O)C3CC3)cc2)CC1 | 2.23% (inactive) | 
COC(=O)c1sc(NC(=O)COC(=O)C2CCC2)c(C(=O)OC)c1C | 1.11% (inactive) | 
Cc1nc2cc(NC(=O)Nc3cccc(F)c3)ccc2n1C |  | 0.0891 µM (active)
Cc1cccc(C)c1OC(=O)CSc1nnc(-c2ccccc2)o1 | 6.16% (inactive) | 
COc1ccc(S(=O)(=O)N2CCOCC2)cc1NC(=O)Cc1c(F)cccc1Cl | 0.109% (inactive) | 
O=C(Nc1ccccc1N1CCOCC1)c1ccncc1 | -3.82% (inactive) | 
CCOC(=O)c1c(NC(=S)NC(=O)/C=C/c2cccs2)sc(C)c1C | 2.48% (inactive) | 
CC(C)c1ccc(C(=O)NCCCc2ccccc2)cc1 |  | 3.16 µM (active)
O=C(CN1CCN(c2ccccc2O)CC1)NC(=O)NCc1ccccc1 | 0.0733% (inactive) | 
COc1ccc(Cn2c(=S)[nH]c3cc(C(=O)N4CCCCC4)ccc3c2=O)cc1 | 1.59% (inactive) | 
CN(C)C(CNC(=O)c1ccc(OCc2cn3ccccc3n2)cc1)c1ccco1 (stereo not given) | 25.7% (inactive) | 
CCOc1ccc(-n2c(SCC(N)=O)nnc2-c2ccco2)cc1 | 0.124% (inactive) | 
Cc1ccccc1CSCC(=O)NC(=O)NC(C)(C)C | 7.27% (inactive) | 
CC1(C)NC(=O)N(CC(=O)N2CCN(S(=O)(=O)c3ccccc3F)CC2)C1=O | -3.99% (inactive) | 
Cc1nc(C)c(-c2csc(NCCc3ccccc3)n2)s1 | -3.17% (inactive) | 
O=C(Nc1cccc(CCc2ccccn2)c1)c1ccc(Cl)cc1 | -8.69% (inactive) | 
O=C(N[C@@H](Cc1c[nH]c2ccccc12)C(=O)O)OCC1c2ccccc2-c2ccccc21 | -3.15% (inactive) | 
O=[N+]([O-])c1ccc2nc(-c3ccccn3)[nH]c2c1 |  | 2.51 µM (active)
Cn1c(CC(=O)NNC(=O)c2ccccc2F)nc2ccccc21 | -10.1% (inactive) | 
O=c1ccc(S(=O)(=O)N2CCCC2)cn1Cc1nc(-c2ccccc2)no1 | -5.62% (inactive) | 
Cc1ccc(-c2cn3cc([N+](=O)[O-])ccc3n2)cc1 |  | 0.355 µM (active)
COc1ccc(C(=O)Nc2ccc3c(c2)OCO3)cc1OC |  | 4.47 µM (active)
COC(=O)C1=C(C)NC(=S)NC1c1ccc(OCC(=O)N2CC(C)OC(C)C2)c(OC)c1 (stereo not given) | -3.17% (inactive) | 
O=C1/C(=C/c2ccc3c(c2)OCO3)CCC/C1=C\c1ccc2c(c1)OCO2 | -1.72% (inactive) | 
